{
  "source": "paper PMC11062922",
  "about": "(Nature Chemical Biology, 2023)",
  "design_in_all_cases": "species or system human, MV4-11 + K-562 + COLO205 + SK-N-BE2 + OVCAR-8",
  "key": {"CDKL5": {"tested_on": "CDKL5", "conditions": "read-out: apparent Kd, compound concentrations: 100 nM and 1000 nM (sheet 'Samples'), n = 1"}, "ACVR2B": {"tested_on": "ACVR2B", "conditions": "read-out: apparent Kd, n = 1"}, "EPHA2": {"tested_on": "EPHA2", "conditions": "read-out: apparent Kd, compound concentrations: 100 nM and 1000 nM (sheet 'Samples'), n = 1"}, "EPHA4": {"tested_on": "EPHA4", "conditions": "read-out: apparent Kd, compound concentrations: 100 nM and 1000 nM (sheet 'Samples'), n = 1"}, "EPHB2": {"tested_on": "EPHB2", "conditions": "read-out: apparent Kd, compound concentrations: 100 nM and 1000 nM (sheet 'Samples'), n = 1"}, "EPHB4": {"tested_on": "EPHB4", "conditions": "read-out: apparent Kd, compound concentrations: 100 nM and 1000 nM (sheet 'Samples'), n = 1"}, "TGFBR2": {"tested_on": "TGFBR2", "conditions": "read-out: apparent Kd, compound concentrations: 100 nM and 1000 nM (sheet 'Samples'), n = 1"}, "MAP4K5": {"tested_on": "MAP4K5", "conditions": "read-out: apparent Kd; compound concentrations: 100 nM and 1000 nM (sheet 'Samples'), CATDS: 1.3446008257637299E-2; n = 1"}, "PLK4": {"tested_on": "PLK4", "conditions": "read-out: apparent Kd, compound concentrations: 100 nM and 1000 nM (sheet 'Samples'), n = 1"}, "TAOK1": {"tested_on": "TAOK1", "conditions": "read-out: apparent Kd, compound concentrations: 100 nM and 1000 nM (sheet 'Samples'), n = 1"}, "TNK2": {"tested_on": "TNK2", "conditions": "read-out: apparent Kd, compound concentrations: 100 nM and 1000 nM (sheet 'Samples'), n = 1"}, "BMPR1A": {"tested_on": "BMPR1A", "conditions": "read-out: apparent Kd, compound concentrations: 100 nM and 1000 nM (sheet 'Samples'), n = 1"}, "SYK": {"tested_on": "SYK", "conditions": "read-out: apparent Kd, n = 1"}, "MAPK11": {"tested_on": "MAPK11", "conditions": "read-out: apparent Kd; compound concentrations:100 nM and 1000 nM (sheet 'Samples'); n = 1"}, "RIOK2": {"tested_on": "RIOK2", "conditions": "read-out: apparent Kd, n = 1"}, "MAP2K2": {"tested_on": "MAP2K2", "conditions": "read-out: apparent Kd; compound concentrations:100 nM and 1000 nM (sheet 'Samples'); n = 1"}, "NUAK1": {"tested_on": "NUAK1", "conditions": "read-out: apparent Kd, compound concentrations: 100 nM and 1000 nM (sheet 'Samples'), n = 1"}, "GSK3B": {"tested_on": "GSK3B", "conditions": "read-out: apparent Kd, compound concentrations: 100 nM and 1000 nM (sheet 'Samples'), n = 1"}, "ADCK3": {"tested_on": "ADCK3", "conditions": "read-out: apparent Kd; compound concentrations: 100 nM and 1000 nM (sheet 'Samples'), CATDS: 0.47577761034239902; n = 1"}, "[1]": {"conditions": "compound concentrations:100 nM and 1000 nM (sheet 'Samples')"}},
  "note": "Read-outs that look alike come from different tables or passages of the source.",
  "data": [
    {"smiles": "CNC1=NC(=O)/C(=C/c2ccc3ncccc3c2)S1", "note": "[RO4595949-000]", "values": [
      {"measurement": "potency estimated from few doses", "setting": "CDKL5; CATDS: 4.9375621350065603E-2", "result": 2150, "unit": "nM"}
    ]},
    {"smiles": "Cc1ccc(O)cc1Nc1ccnc2cc(-c3ccccn3)ccc12.Cl", "note": "[GW440139A]", "values": [
      {"measurement": "potency estimated from few doses", "setting": "ACVR2B; compound concentrations: 100 nM and 1000 nM (sheet 'Samples'), CATDS: 0.21714398687124201", "result": 5.63, "unit": "nM"},
      {"measurement": "potency estimated from few doses", "setting": "EPHA2; CATDS: 2.9853649287190101E-2", "result": 529, "unit": "nM"},
      {"measurement": "potency estimated from few doses", "setting": "EPHA4; CATDS: 5.0335970342337201E-2", "result": 81.6, "unit": "nM"},
      {"measurement": "potency estimated from few doses", "setting": "EPHB2; CATDS: 6.0515406545195598E-2", "result": 52, "unit": "nM"},
      {"measurement": "potency estimated from few doses", "setting": "EPHB4; CATDS: 9.4734389919906598E-2", "result": 20.9, "unit": "nM"},
      {"measurement": "potency estimated from few doses", "setting": "TGFBR2; CATDS: 0.155660799519896", "result": 9.12, "unit": "nM"}
    ]},
    {"smiles": "CC(C)c1nc(-c2cccc(NS(=O)(=O)c3ccccc3)c2)c(-c2ccnc(Nc3ccc4c(c3)CN(C)CC4)n2)s1", "note": "[GSK1649598A]", "values": [
      {"measurement": "potency estimated from few doses", "setting": "CDKL5; CATDS: 3.80366995063171E-2", "result": 101, "unit": "nM"},
      {"measurement": "potency estimated from few doses", "setting": "MAP4K5", "result": 1320, "unit": "nM"},
      {"measurement": "potency estimated from few doses", "setting": "PLK4; CATDS: 4.8867140762819797E-2", "result": 66.8, "unit": "nM"},
      {"measurement": "potency estimated from few doses", "setting": "TAOK1; CATDS: 1.55271176192178E-2", "result": 769, "unit": "nM"},
      {"measurement": "potency estimated from few doses", "setting": "TNK2; CATDS: 1.5113768238236E-2", "result": 842, "unit": "nM"}
    ]},
    {"smiles": "Cc1ccc(O)cc1Nc1ccnc2cc(-c3ccc(CN4CCCCC4)o3)ccc12", "note": "[GW557777X]", "values": [
      {"measurement": "potency estimated from few doses", "setting": "ACVR2B; compound concentrations: 100 nM and 1000 nM (sheet 'Samples'), CATDS: 2.4906220143484401E-2", "result": 45.3, "unit": "nM"},
      {"measurement": "potency estimated from few doses", "setting": "BMPR1A; CATDS: 1.65124596245807E-2", "result": 269, "unit": "nM"},
      {"measurement": "potency estimated from few doses", "setting": "EPHA2; CATDS: 3.25409539793877E-2", "result": 18.9, "unit": "nM"},
      {"measurement": "potency estimated from few doses", "setting": "EPHA4; CATDS: 4.01782030303919E-2", "result": 10.4, "unit": "nM"},
      {"measurement": "potency estimated from few doses", "setting": "EPHB2; CATDS: 4.4697919041746297E-2", "result": 7.87, "unit": "nM"},
      {"measurement": "potency estimated from few doses", "setting": "EPHB4; CATDS: 5.8010916452344102E-2", "result": 4.17, "unit": "nM"},
      {"measurement": "potency estimated from few doses", "setting": "SYK; compound concentrations: 100 nM and 1000 nM (sheet 'Samples'), CATDS: 1.2716705388879999E-2", "result": 1860, "unit": "nM"}
    ]},
    {"smiles": "Cc1cccc(-c2cc(-c3c[nH]nc3-c3ccccn3)ccn2)c1", "note": "[GW679395X]", "values": [
      {"measurement": "potency estimated from few doses", "setting": "ACVR2B; [1]", "result": 1660, "unit": "nM"},
      {"measurement": "potency estimated from few doses", "setting": "MAPK11", "result": 1350, "unit": "nM"},
      {"measurement": "potency estimated from few doses", "setting": "RIOK2; [1]", "result": 1630, "unit": "nM"},
      {"measurement": "potency estimated from few doses", "setting": "SYK; [1]", "result": 2310, "unit": "nM"}
    ]},
    {"smiles": "CS(=O)(=O)Cc1ccc(Nc2nccc(-c3c(-c4cccc(NC(=O)C5CCCCC5)c4)nn4ncccc34)n2)cc1", "note": "[GSK350559A]", "values": [
      {"measurement": "potency estimated from few doses", "setting": "MAP2K2", "result": 1550, "unit": "nM"}
    ]},
    {"smiles": "CN1C(=O)c2ccccc2N(C)c2nc(Nc3cnn(C4CCNCC4)c3)ncc21", "note": "[XMD-17-51]", "values": [
      {"measurement": "potency estimated from few doses", "setting": "NUAK1; CATDS: 0.118275245978952", "result": 11.6, "unit": "nM"},
      {"measurement": "potency estimated from few doses", "setting": "PLK4; CATDS: 4.7474552673817297E-2", "result": 56.7, "unit": "nM"},
      {"measurement": "potency estimated from few doses", "setting": "TAOK1; CATDS: 5.6290782434041703E-2", "result": 40.7, "unit": "nM"},
      {"measurement": "potency estimated from few doses", "setting": "TGFBR2; CATDS: 1.41245865647958E-2", "result": 1610, "unit": "nM"}
    ]},
    {"smiles": "COc1cccc(-n2ncc3c(N/N=C/c4ccc(C(=O)NCCN(C)C)cc4)ncnc32)c1.Cl", "note": "[GW784307A]", "values": [
      {"measurement": "potency estimated from few doses", "setting": "BMPR1A; CATDS: 4.33451441122037E-2", "result": 353, "unit": "nM"},
      {"measurement": "potency estimated from few doses", "setting": "CDKL5; CATDS: 0.115641908649272", "result": 49.3, "unit": "nM"},
      {"measurement": "potency estimated from few doses", "setting": "GSK3B; CATDS: 7.3478066296280203E-2", "result": 110, "unit": "nM"}
    ]},
    {"smiles": "CCc1nc(-c2cccc(N(C)S(=O)(=O)c3ccccc3)c2)c(-c2ccnc(Nc3ccc(N4CCN(C(C)=O)CC4)nc3)n2)s1", "note": "[GSK1645895A]", "values": [
      {"measurement": "potency estimated from few doses", "setting": "ADCK3", "result": 196, "unit": "nM"}
    ]},
    {"smiles": "Cn1cc(C2=C(c3cn(CCCO)c4ccccc34)C(=O)NC2=O)c2ccccc21", "note": "[RO0317377-000]", "values": [
      {"measurement": "potency estimated from few doses", "setting": "GSK3B; CATDS: 0.25409844627903599", "result": 301, "unit": "nM"}
    ]},
    {"smiles": "Cl.Cl.Cl.c1ccc(Oc2ccc(Nc3ccnc4cc(-c5ccc(CN6CCNCC6)o5)ccc34)cc2)nc1.c1ccc(Oc2ccc(Nc3ccnc4cc(-c5ccc(CN6CCNCC6)o5)ccc34)cc2)nc1", "note": "[GW567142A]", "values": [
      {"measurement": "potency estimated from few doses", "setting": "RIOK2; compound concentrations: 100 nM and 1000 nM (sheet 'Samples'), CATDS: 1.8917557706548099E-2", "result": 1380, "unit": "nM"},
      {"measurement": "potency estimated from few doses", "setting": "SYK; compound concentrations: 100 nM and 1000 nM (sheet 'Samples'), CATDS: 1.6781429181419099E-2", "result": 2160, "unit": "nM"},
      {"measurement": "potency estimated from few doses", "setting": "TNK2; CATDS: 8.9201711222799504E-2", "result": 47.3, "unit": "nM"}
    ]},
    {"smiles": "CNC(=O)c1ccccc1Nc1nc(Nc2cccc(CS(C)(=O)=O)c2)ncc1C.O=CO", "note": "[GSK1520489A]", "values": [
      {"measurement": "potency estimated from few doses", "setting": "EPHA2; CATDS: 2.7940284559804102E-2", "result": 66.2, "unit": "nM"},
      {"measurement": "potency estimated from few doses", "setting": "NUAK1; CATDS: 1.6678428283329098E-2", "result": 217, "unit": "nM"},
      {"measurement": "potency estimated from few doses", "setting": "PLK4; CATDS: 5.6526690593712202E-2", "result": 19.3, "unit": "nM"}
    ]},
    {"smiles": "CC(C)c1nc(-c2cccc(NS(=O)(=O)c3c(F)cccc3F)c2)c(-c2ccnc(Nc3ccc(N4CCOCC4)nc3)n2)s1.Cl", "note": "[GSK1723980B]", "values": [
      {"measurement": "potency estimated from few doses", "setting": "CDKL5; CATDS: 1.7066760873740601E-2", "result": 848, "unit": "nM"},
      {"measurement": "potency estimated from few doses", "setting": "PLK4; CATDS: 6.4259568423255198E-2", "result": 54.8, "unit": "nM"},
      {"measurement": "potency estimated from few doses", "setting": "TNK2; CATDS: 1.9330772041295699E-2", "result": 558, "unit": "nM"}
    ]},
    {"smiles": "CC(C)c1nc(-c2cccc(NS(=O)(=O)c3c(F)cccc3F)c2F)c(-c2ccnc(Nc3ccc(N4CCOCC4)nc3)n2)s1", "note": "[GSK2008607A]", "values": [
      {"measurement": "potency estimated from few doses", "setting": "CDKL5; CATDS: 1.9051705210026099E-2", "result": 1650, "unit": "nM"},
      {"measurement": "potency estimated from few doses", "setting": "PLK4; CATDS: 0.15679756420664201", "result": 38.7, "unit": "nM"},
      {"measurement": "potency estimated from few doses", "setting": "TNK2; CATDS: 3.47729479590888E-2", "result": 355, "unit": "nM"}
    ]}
  ]
}
